Assay outcomes deposited in PubChem BioAssay by several laboratories.
Sampled rows, rich in hits. Any-hit rate of the full collection: about 9.1%.
D1 allo mod: allosterically modulates the human D1 dopamine receptor | P21728 | HEK293 D1, CRE-luciferase, dopamine EC30 potentiation; actives deviate in either direction | B-score at 10 µM | actives 5.9% (n = 58,000);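 active = luminescence count or its row- and column-corrected plate score outside the 99.7% band of the plate's sample wells, on either side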
mHtt clearance: mutant huntingtin protein clearance; HeLa Exon1htt(103Q)mCFP, aggregate imaging; zero = plate's median compound well; inhibition, % at 1.5 µM; actives 0.42% (n = 47,000);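 active = inhibition of aggregate fluorescence above about 70%, also judged a hit by eye on the cell image, limit read from the data, passing the limit was not always enough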;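 also: cells exposed to compound for three days before fixation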
M1 agonist: M1 muscarinic receptor agonism. actives 3% (n = 64,000). B-score at 10 µM. CHO-M1 cells, Fluo-4 calcium fluorescence, agonist mode; active compounds read high. AID 626;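 active = fluorescence rise, raw or as B-score row- and column-corrected plate score, outside the 99.7% band of its plate's samples, either direction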
M1 antagonist: antagonists of rat M1 muscarinic receptor; CHO-M1 cells, Fluo-4 calcium, ACh EC80 antagonist mode; active compounds read low; actives 3.4% (n = 64,000); P08482; AID 628; B-score at 10 µM;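 active = calcium fluorescence response, raw or row-and-column corrected B-score, differing from the plate sample mean either way at a set confidence level, mostly lower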
Target sequence (P08482 whole entry, looked up): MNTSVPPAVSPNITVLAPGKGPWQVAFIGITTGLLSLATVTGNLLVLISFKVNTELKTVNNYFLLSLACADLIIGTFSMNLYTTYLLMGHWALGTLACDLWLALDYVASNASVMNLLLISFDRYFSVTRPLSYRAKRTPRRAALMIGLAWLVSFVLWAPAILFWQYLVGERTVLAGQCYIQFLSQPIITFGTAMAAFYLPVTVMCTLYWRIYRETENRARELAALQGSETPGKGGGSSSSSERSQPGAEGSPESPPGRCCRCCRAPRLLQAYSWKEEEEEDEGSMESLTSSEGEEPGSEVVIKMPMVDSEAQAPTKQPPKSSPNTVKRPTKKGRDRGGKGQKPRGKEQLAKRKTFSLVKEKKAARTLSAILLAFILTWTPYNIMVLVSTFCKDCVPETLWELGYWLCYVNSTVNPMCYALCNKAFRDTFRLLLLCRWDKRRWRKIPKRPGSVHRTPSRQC
D1 mod confirm: confirmation of human D1 dopamine receptor allosteric modulators; actives 88% (n = 2,200); luminescence at 10 µM; shares compounds with D1 allo mod; HEK293 D1 CRE-luciferase, dopamine EC30 potentiation; active compounds read high;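 active = luminescence in either of two replicates above the same-plate mean plus 3 SD of the low-dose dopamine control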
D1 no dopamine: D1 (human) signaling in absence of dopamine; shares compounds with D1 allo mod; AID 646; HEK293 D1 CRE-luciferase, luminescence, no dopamine; active compounds read high; actives 0.8% (n = 1,900); luminescence at 10 µM; in the data active = luminescence above about 3900
Isoprot counter: isoproterenol response counter-screen activity for D1 modulators; luminescence at 10 µM; actives 63% (n = 2,200); AID 647; HEK293 D1 CRE-luciferase, isoproterenol EC30 counter-screen; active compounds read high; shares compounds with D1 allo mod;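 active = luminescence in either replicate above plate mean of wells with a partly effective reference agonist dose plus 3 SD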;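 also: isoproterenol raises cAMP through native beta-adrenoceptor Gs so signal bypasses D1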
* hit, by the source's call.

Screening c1ccc(CCc2nn3c(Cc4ccccc4)nnc3s2)cc1 returned D1 allo mod -1.12, mHtt clearance -74.1, M1 agonist 0.413 and M1 antagonist 0.36.
`COc1ccc(-c2ccc(SCC(=O)N3CCOCC3)nn2)cc1OC` gave D1 allo mod 12.4*, mHtt clearance 32.4, M1 agonist 0.107, M1 antagonist -0.288, D1 mod confirm 27680*, D1 no dopamine 1628 and Isoprot counter 4596*.
N#Cc1nc(-c2cccs2)oc1NCCc1ccccc1 was read as D1 allo mod 11.8*, M1 agonist 0.0436, M1 antagonist -0.302, D1 mod confirm 14100*, D1 no dopamine 1620 and Isoprot counter 13268*.
Cn1cccc1Cc1nnc(SCC(=O)NC2CCCCC2)n1CCc1ccccc1 was read as D1 allo mod 1.46*, M1 agonist 0.37, M1 antagonist 0.39, D1 mod confirm 5188, D1 no dopamine 1520 and Isoprot counter 2144.
Screening Cc1cc(C)n2nc(SC(C)C(=O)NCc3ccco3)nc2n1 (configuration not stated) returned D1 allo mod 7.1*, mHtt clearance 10.6, M1 agonist -0.0925, M1 antagonist 0.388, D1 mod confirm 6820, D1 no dopamine 1844 and Isoprot counter 2388.
`COc1ccc(S(=O)(=O)N(C)CC(=O)N2CCCCCC2)cc1OC` gave D1 allo mod -0.337, M1 agonist 1.08 and M1 antagonist 0.169.
CCc1nnc(NC(=O)C2CC(=O)N(c3ccc(C)cc3)C2)s1 (configuration not stated) was read as D1 allo mod -0.155, M1 agonist -0.0622 and M1 antagonist 0.436.
COc1cccc(C(=O)OCCN2C(=O)c3ccccc3C2=O)c1OC was read as D1 allo mod 3.14*, M1 agonist -0.818, M1 antagonist 0.592, D1 mod confirm 5788*, D1 no dopamine 1588 and Isoprot counter 3180*.
O=S(=O)(NCc1ccccc1)c1cnc[nH]1 was read as D1 allo mod -0.201, mHtt clearance 26.2, M1 agonist 0.744 and M1 antagonist 1.35.
O=C(NCc1ccco1)c1ccc2c(=O)n(CCC3=CCCCC3)c(=O)[nH]c2c1 was read as D1 allo mod -1.78, mHtt clearance -36.8, M1 agonist -0.0769 and M1 antagonist -0.0218.
Screening CSc1nc(N2CCOCC2)c2ccccc2n1 returned D1 allo mod 9.41*, mHtt clearance 0.1, M1 agonist 1.03, M1 antagonist -0.626, D1 mod confirm 16028* and Isoprot counter 2940*.
`Cc1ccc(-n2c(CSc3nc(C)cc(C)n3)nnc2SCC(=O)NCc2ccco2)cc1` gave D1 allo mod 1.65, mHtt clearance 0.3, M1 agonist -0.343 and M1 antagonist 0.501.
For N#Cc1ccc(-c2ccco2)nc1SCc1ccccc1 the results were D1 allo mod 3.07*, mHtt clearance -25.1, D1 mod confirm 17912*, D1 no dopamine 1576 and Isoprot counter 3236.
CC(=O)Nc1nc2cc3c(cc2s1)OCO3 was read as D1 allo mod -1.29, M1 agonist -0.111 and M1 antagonist 0.278.
`Cc1ccc(N2C(=O)C3ON(c4ccccc4)C(c4ccncc4)C3C2=O)cc1` (configuration not stated) gave mHtt clearance 2.0, M1 agonist 0.749 and M1 antagonist 0.0662.
FC(F)(F)c1cc(-c2ccco2)nc(NCc2ccco2)n1 was read as D1 allo mod 14.7*, mHtt clearance -26.4, M1 agonist -1.16, M1 antagonist 0.763, D1 mod confirm 10384*, D1 no dopamine 1612 and Isoprot counter 3632*.
CC(Sc1nc(N2CCOCC2)c2c(c1C#N)CC(C)(C)OC2)C(=O)Nc1ccccc1 (configuration not stated) was read as D1 allo mod 5.22*, mHtt clearance -43.1, M1 agonist 0.0744, M1 antagonist 0.0418, D1 mod confirm 9724*, D1 no dopamine 1700 and Isoprot counter 5172*.
`CCOC(=O)N1CCC(Nc2c(N3CCN(c4cc(Cl)ccc4C)CC3)c(=O)c2=O)CC1` gave D1 allo mod -1.44, mHtt clearance 1.6, M1 agonist -0.986 and M1 antagonist -0.602.
For COc1cccc(C2=NO[C@@H]3C(=O)N(c4ccc5c(c4)OCCO5)C(=O)[C@H]23)c1OC the results were D1 allo mod -0.734, mHtt clearance -50.7, M1 agonist 0.2 and M1 antagonist -0.135.
`O=C(NCCNC(=O)C(c1ccccc1)c1ccccc1)c1ccco1` gave D1 allo mod 5.31*, mHtt clearance -36.3, M1 agonist -0.206, M1 antagonist 0.493, D1 mod confirm 6392* and Isoprot counter 2036.
CCOc1ccccc1NC(=O)C1=C(C)NC(=O)NC1c1cccc(OC)c1OC (configuration not stated) was read as D1 allo mod -0.148, mHtt clearance 17.8, M1 agonist -0.476 and M1 antagonist 0.276.
COc1ccc(OC)c(N(CC(=O)N2CCN(c3cc(Cl)ccc3C)CC2)S(C)(=O)=O)c1 was read as D1 allo mod -0.119, mHtt clearance -72.1, M1 agonist -0.515 and M1 antagonist -0.00378.
`Cc1nnc(NC(=O)CSCc2ccccc2)s1` gave mHtt clearance 10.0.
For COc1ccc2nc(NC(=O)CCc3nc(-c4ccccc4F)no3)sc2c1 the results were D1 allo mod 8.28*, mHtt clearance 18.3, M1 agonist 0.0421, M1 antagonist -0.101, D1 mod confirm 7800, D1 no dopamine 1704 and Isoprot counter 2356.
N#Cc1cnn(Cc2ccccc2)c1/N=C/N1CCOCC1 was read as D1 allo mod 5.48*, M1 agonist -0.225, M1 antagonist -0.327, D1 mod confirm 8140*, D1 no dopamine 1300 and Isoprot counter 3072.
Screening Cc1nnc2ccc(N3CCN(C(=O)c4ccccc4)CC3)nn12 returned D1 allo mod -0.427, M1 agonist -0.692 and M1 antagonist -0.963.
Screening COc1ccc(-c2ccc(=O)n(CC(=O)Nc3cccc(O)c3)n2)cc1OC returned D1 allo mod 28.7*, mHtt clearance -31.9, M1 agonist -0.437, M1 antagonist 0.00709, D1 mod confirm 4824, D1 no dopamine 1660 and Isoprot counter 2608.
CN(C)S(=O)(=O)c1cccc(C(=O)NCc2ccco2)c1 was read as D1 allo mod 0.789, mHtt clearance 0.0, M1 agonist 0.346 and M1 antagonist 0.475.
`Cc1ccc(-c2nn(C)c(=O)c3ccccc23)cc1S(=O)(=O)NCCO` gave D1 allo mod 4.14*, mHtt clearance -22.0, M1 agonist -1.1, M1 antagonist -0.643, D1 mod confirm 6200*, D1 no dopamine 1504 and Isoprot counter 2988.
For Cc1ccccc1N1C(=O)N(c2cccc(C(F)(F)F)c2)C2CS(=O)(=O)CC21 (configuration not stated) the results were D1 allo mod 0.238, mHtt clearance -7.4, M1 agonist 0.813 and M1 antagonist -0.048.
Screening CCOC(=O)C(C(=O)Nc1ccccc1)C1CCCCC1 (configuration not stated) returned D1 allo mod 0.098, mHtt clearance 17.3, M1 agonist -0.458 and M1 antagonist -0.259.
Screening COc1ccc(C2=NOC(C(=O)NC3CCCCC3)C2)cc1OC (configuration not stated) returned D1 allo mod 4.57*, mHtt clearance -12.1, M1 agonist -0.27, M1 antagonist -0.134, D1 mod confirm 14608*, D1 no dopamine 1788 and Isoprot counter 2956.
CCCOC(=O)C1=C(C)NC2=C(C(=O)CCC2)C1c1cccc(OC)c1OC (configuration not stated) was read as D1 allo mod 0.00632, M1 agonist 0.0356 and M1 antagonist 0.538.
